42 compounds from PubChem BioAssay AID687014 (The Scripps Research Institute Molecular Screening Center, 2013) can be followed below.

Hit rate of the full screen: of about 370,000 compounds, about 6,800 (1.8%) were called active. The list comes from a sample in which actives are over-represented; it also holds similar structures and randomly drawn compounds. A number with no mark means an inactive call.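 How the source made its calls: active means activation above a cutoff set at the mean of all screened compounds plus 3 SD (cut at about 10% in these data); inactive means the rest.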

The assay concerns Nuclear hormone receptor DAF-12 (Heterodera glycines), GAL4 fusion. Put plainly: H. glycines DAF-12 receptor agonists, primary screen, cell-based, luminescence, HEK293, GAL4 fusion, UAS-luciferase (AID 687014).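 Further: 0% = DMSO wells and 100% = sodium butyrate wells.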 The following applies: HEK293 GAL4-hgDAF12 UAS-luciferase reporter, agonist luminescence; at 6.8 µM; hits give high values; normalized to butyrate control.
For `C=CCN1C(=O)[C@@H](CC(=O)NCCCOCCCC)[C@]2(C(=O)OCC)CCCCC/C=C/12`, the activation is -2.8%.

`CCC1(C)COC(c2ccc(OC)c(OC)c2)OC1` (configuration not stated): the activation was -1.37%.

As for `CCOc1ccc(OCc2ccc(C(=O)N(C)c3ccccc3)o2)cc1`, the activation was -0.02%.

With `CCOc1ccc2nc(C(=O)N3CCCC(C)C3)sc2c1` (configuration not stated), the activation is 17.9% (active).

On to `CC(C)=CCc1c(O)c(CC=C(C)C)c2occ(-c3ccc(O)cc3)c(=O)c2c1O`, for which the activation was 1.09%.

On to `CCc1ccc(C(=O)NN=C2CCCCCC2)s1`, for which the activation is 3.37%.

Regarding `C=CCOc1c2ccc(C(=O)N(CC)c3ccc(OC)cc3)cc2nn1C`, the activation is -1.06%.

On to `C=C(C)C#CC(Cc1ccccc1)N(CC1CC1)/C(N)=N/C(=O)OCc1ccccc1` (configuration not stated), for which the activation was 1.8%.

In the case of `O=C(N/N=C/c1cccc2cccnc12)[C@H]1C[C@@H]1c1ccccc1`, the activation was -1.03%.

In the case of `CC(=O)c1cccc(NC(=O)Nc2ccc(C)cc2)c1`, the activation is 11.1% (active).

As for `CC(=O)c1cc(C#N)c(SCC(=O)C(C)(C)C)nc1C`, the activation is 27.1% (active).

As for `N[C@@H](Cc1ccccc1)C(=O)N1CCC[C@@H]1C(=O)N1CCC2CCN(S(=O)(=O)c3ccccc3)CC21` (some centres not stated), the activation was 2.75%.

In the case of `O=Cc1ccc(OCc2cn3ccccc3n2)cc1`, the activation is 12.9% (active).

With `CN(C)C(=O)N1CCN(C(=O)[C@@H](Cc2ccccc2)NC(=O)[C@H]2O[C@@H](n3ccc(N)nc3=O)[C@H](O)[C@@H]2O)CC1`, the activation is 1.19%.

`Cc1nc2cc(NCc3cccs3)ccc2n1C`: the activation is 8.48%.

Regarding `Brc1ccc(COCCc2cn(Cc3ccccc3)c3ccccc23)cc1`, the activation is 0.93%.

In the case of `CN1[C@H](Cc2ccccc2)COc2cccc(N3CCSCC3)c2S1(=O)=O`, the activation is 4.83%.

Take `CNC(=O)/C(=C\C=C\c1ccccc1)NC(=O)c1ccc([N+](=O)[O-])cc1`: the activation is 1.17%.

As to `Cc1ccccc1NC(=O)Cn1nnc(-c2ccccc2F)n1`, the activation is -1.63%.

In the case of `Nn1c(SCC(=O)N2c3ccccc3Sc3ccccc32)nnc1-c1n[nH]c2c1CCC2`, the activation was -2.62%.

Turning to `Cc1ccc(-c2cn3cc(C)ccc3n2)cc1`, the activation is -15.8%.

As for `O=C(NCCc1ccc(F)cc1)c1ccc(S(=O)(=O)N2CCCCC2)cc1`, the activation was -1.32%.

Regarding `N#CCC[C@H]1CC[C@]2(CCCN(Cc3ccc(Cl)cc3)C2)O1`, the activation is -2.81%.

Regarding `Cc1csc(NC(=O)CSc2nnc(-c3cccnc3)o2)n1`, the activation is 4.01%.

On to `Cc1ccc(N2C(=O)c3ccccc3C2(O)c2ncc[nH]2)cc1` (configuration not stated), for which the activation is 0.14%.

Take `COc1ccc(C2CC(c3cccs3)=Nc3ccccc3S2)cc1OC` (configuration not stated): the activation was 6.91%.

For `Cc1sc2ncnc(N3CCC(C(=O)Nc4nc5ccc(Cl)cc5s4)CC3)c2c1C`, the activation is 12.9% (active).

Take `C[C@@H]1CN([C@@H](C)CO)C(=O)c2cccc(NC(=O)Nc3cccc4ccccc34)c2O[C@H]1CN(C)S(=O)(=O)c1ccccc1F`: the activation is -4.71%.

`CC(=O)Nc1cccc(C(=O)OCC(=O)NCc2cc(C)c(O)c(C)c2)c1`: the activation was 3.44%.

Turning to `CC(=O)c1ccc(S(=O)(=O)NCC2CCN(C(=O)C(=O)c3cccs3)CC2)cc1`, the activation was -0.16%.

As to `O=C(Nn1cnc2ccccc2c1=O)c1ccc([N+](=O)[O-])cc1Cl`, the activation was -0.41%.

On to `Cc1ccc(C(=O)O/N=C(\N)c2ccccn2)cc1Cl`, for which the activation is 4.09%.

Turning to `Cn1c(CC2Sc3ccccc3NC2=O)nnc1SCC(=O)c1ccc(Cl)cc1` (configuration not stated), the activation is 2.7%.

Take `C=CCN1C(=O)[C@H](CC(=O)NCCCN2CCCC2=O)[C@@]2(C(=O)OCC)CCCC=C12`: the activation was -1.4%.

As for `CN(CC(=O)Nc1c(Cl)cccc1Cl)C(=O)CC1OC(=O)c2ccccc21` (configuration not stated), the activation was -1.08%.

For `C[C@@H]1ON(C)[C@H]2C[C@H]3c4[nH]c5cccc(-c6ccc7c(c6)OCO7)c5c4CCN3C[C@@H]12`, the activation was -2.08%.

On to `CC(=O)C1=C(C)N(Cc2ccccc2)C(=S)NC1c1cccc(Br)c1` (configuration not stated), for which the activation is -0.58%.

As for `NC(=O)c1ncn([C@@H]2O[C@H](C(=O)O)[C@@H](O)[C@H]2O)n1`, the activation is 1.3%.

With `COCCCNC(=O)C[C@H]1C[C@@]2(C(=O)OC)C(=C[C@H](C(C)(C)C)O[C@@H]2C)N(Cc2ccc3c(c2)OCO3)C1=O`, the activation was 1.15%.

Take `O=C(Nc1ccc(Br)cn1)c1ccc([N+](=O)[O-])cc1Cl`: the activation is 11.7% (active).

Take `COC(=O)c1c(-c2ccc(OC)cc2)c2c(c3c4ccccc4n(S(=O)(=O)c4ccc(C)cc4)c13)C(=O)N(C)C2`: the activation was -0.11%.

Regarding `CCOC(=O)c1cccc(NC(=O)CN(C)S(=O)(=O)c2ccc(-c3cocn3)s2)c1`, the activation is 1.77%.
